According to PubChem BioAssay (NCI):
Compounds without any hit were thinned out: in the full panel of roughly 83,000, 20% have a hit.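 Treatment: one concentration, 48 hours, 96-well format. Scoring: percent growth, with anything below 10 considered active.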 A number with no mark means an inactive call. Active and inactive are the calls of the source.

Columns and labels:
Test in all cases: NCI-60 one-dose screen, 48 h (100 = growth as untreated, 0 = no growth, -100 = all killed)
Conditions in all cases: 10 µM unless noted
T-47D breast = tested on: T-47D breast
BT-549 breast = tested on: BT-549 breast
SW-620 colon = tested on: SW-620 colon
HCT-116 colon = tested on: HCT-116 colon
HCC-2998 colon = tested on: HCC-2998 colon
KM12 colon = tested on: KM12 colon
MDA-MB-435 melanoma = tested on: MDA-MB-435 melanoma
MCF7 breast = tested on: MCF7 breast

Row | Structure (SMILES) | growth (T-47D breast) | growth (BT-549 breast) | growth (SW-620 colon) | growth (HCT-116 colon) | growth (HCC-2998 colon) | growth (KM12 colon) | growth (MDA-MB-435 melanoma) | growth (MCF7 breast)
1 | CC(=O)[C@@]1(O)CC[C@H]2[C@@H]3CC[C@@H]4CC(=O)CC[C@]4(C)[C@H]3[C@@H](O)C[C@@]21C | 88.2% | 102% | 100% | 107% | 98.4% | 101% | – | –
2 | Cc1ccc2nc(N)nnc2c1 | 108% | – | 95.1% | 108% | 103% | 103% | 106% | 104%
3 | CN1C(=O)NC(c2ccc(Cl)cc2)(c2ccc(Cl)cc2)C1=O | 94.2% | – | 103% | 88.2% | 101% | 87.9% | 97.3% | 102%
4 | CCC(=O)Oc1ccc2ccccc2c1 | 74.9% | – | 85.7% | 102% | 88.7% | 99.6% | 101% | 101%
5 | S=C(Sc1ccc(Cl)cc1)Sc1ccc(Cl)cc1 | -1.08% (active) | – | -68% (active) | -68.4% (active) | 24.1% | 41% | 19.6% | 24%
6 | Cc1cccc(-[n+]2noc(N)n2)c1 | 59% | – | 86.3% | 82.2% | 79% | 70.2% | 83.7% | 76%
7 | O=[N+]([O-])c1c(Cl)ncnc1Cl | 117% | 106% | 95.3% | 115% | 121% | 102% | – | 95.2%
8 | O=c1cc(C(F)(F)F)[nH]c(=S)[nH]1 | 97.7% | 122% | – | 112% | 117% | 103% | 106% | 94.9%
9 | C=CCC(OC(C)=O)c1ccc(OC)c(OC)c1 (centres undefined) | 112% | 116% | 98% | 103% | – | 99% | 110% | –
10 | C=C(c1ccc(N(C)C)cc1)c1ccc(N(C)C)cc1 | 26.9% | -5.95% (active) | – | 5.45% (active) | 5.58% (active) | 26.5% | -67.6% (active) | 13.5%
11 | Oc1ccc(CCC2CCNc3ccccc32)cc1 (centres undefined) | 63.9% | 47.2% | 97.2% | 89.3% | 102% | 88.4% | – | –
12 | CSCCC(NC(=O)C(Cl)Cl)C(=O)O (centres undefined) | 82.9% | 102% | 100% | 91.2% | 98.8% | 106% | – | 95.3%
13 | Cc1nc(C)c(C(=O)O)cc1C(=O)O | 122% | – | 109% | 111% | 101% | 117% | 110% | 109%
14 | O=Cc1ccc(Cl)c(Cl)c1 | 115% | – | 118% | 107% | 97.2% | 113% | 110% | 98.4%
15 | Cc1ccc([N+](=O)[O-])c(C)n1 | 102% | – | 99.5% | 104% | 103% | 107% | 99.8% | 96.2%
16 | CN(C)c1ccc2c(N(C)C)cc(N(C)C)nc2c1 | 56% | – | 51.6% | 48.1% | 118% | 78.3% | 80.2% | 13.9%
17 | Nc1cc2ccccc2c(O)c1O | -0.96% (active) | – | -33.6% (active) | -66.9% (active) | 113% | 62.3% | -81.1% (active) | -43.2% (active)
18 | Oc1cccnc1CN1CCCC1 | 95.2% | – | 105% | 116% | – | 113% | 107% | 93.9%
19 | Cc1ccc(NC(=O)c2ccccc2Cl)cc1 | 112% | – | 109% | 114% | 124% | 105% | 109% | 99.4%
20 | Cc1ccc(OC(=O)c2ccccc2)cc1 | 108% | – | 111% | 105% | 107% | 108% | 112% | 97.4%
21 | Cc1nc(O)cc(=O)[nH]1 | 113% | – | 109% | 113% | 110% | 110% | 126% | 101%
22 | Cc1ccc2nc(-c3ccc(N=Cc4ccccc4O)cc3)sc2c1 | 69% | – | 97.8% | 79.2% | -12.3% (active) | 99.2% | 105% | 77.1%
23 | C=CCN1CCCC1=O | 100% | – | 102% | 106% | 128% | 110% | 101% | 99.6%
24 | COC(=O)Cc1cc(COC(C)=O)ccc1C | 110% | – | 110% | 104% | 106% | 114% | 116% | 106%
25 | O=C(O)CCCCCNC(=O)OCc1ccccc1 | 97.6% | – | 95.2% | 92.9% | 105% | 101% | 99.8% | 93.6%

Row | Structure (SMILES) | growth (T-47D breast) | growth (BT-549 breast) | growth (SW-620 colon) | growth (HCT-116 colon) | growth (HCC-2998 colon) | growth (KM12 colon) | growth (MDA-MB-435 melanoma) | growth (MCF7 breast)
26 | N#Cc1ccc2nc[nH]c2c1 | 107% | – | 104% | 105% | 110% | 98.5% | 109% | 96.8%
27 | COc1ccc(Br)c2c1C(=O)CC2 | 133% | – | 123% | 108% | 113% | 117% | 116% | 107%
28 | NC(CO)(CO)c1ccccc1 | 99.7% | – | 96.9% | 101% | 110% | 94.5% | 98.4% | 95.9%
29 | C=CC(=O)OC1CCC(C(C)(C)CC)CC1 (centres undefined) | 112% | – | 107% | 104% | 110% | 106% | 103% | 96%
30 | CCOC(=O)CO | 97.7% | – | 110% | 102% | 103% | 109% | 104% | 97.5%
31 | CCOC(=O)CNC(=O)Sc1ccc(C(C)(C)C)cc1 | 88.4% | – | 108% | 98.6% | 110% | 102% | 88.3% | 99.3%
32 | CC1CC2C3CCC4=CC(=O)CCC4(C)C3CCC2(C)C1(O)C(=O)CO (centres undefined) | 103% | – | 113% | 109% | 104% | 119% | 115% | 99.8%
33 | Cc1ccc(S(=O)(=O)CCCl)cc1 | 106% | – | 110% | 118% | 104% | 111% | 117% | 100%
34 | NC(=S)c1c(N)n(C2OC(CO)C(O)C2O)c2ncnc(N)c12 (centres undefined) | -48.2% (active) | – | -18.3% (active) | 5.32% (active) | 3.23% (active) | -6.52% (active) | -46.6% (active) | -11.6% (active)
35 | Clc1ccc(/C=C/c2ccccn2)cc1 | 44.1% | – | 84.2% | 81.6% | 111% | 89.8% | 105% | 25.9%
36 | O=C(CCl)Oc1ccc([N+](=O)[O-])cc1 | 105% | – | 113% | 110% | 102% | 107% | 107% | 99.5%
37 | CC1(C)CC(=O)C=C(N)C1 | 141% | – | 96% | 102% | 45.4% | 124% | 99.2% | 160%
38 | CCOc1ccc(NC(=S)N2CCC(CCCC3CCN(C(=S)Nc4ccc(OCC)cc4)CC3)CC2)cc1 | 67.8% | – | 98.3% | 84.5% | 85.6% | 90.6% | 90.4% | 84.1%
39 | C=CCC(OC(C)=O)c1ccc(C(C)C)cc1 (centres undefined) | 115% | – | 107% | 110% | 103% | 114% | 124% | 113%
40 | CCOC(=O)c1ccc(NC(=O)Nc2nccs2)cc1 | 57.3% | – | 16.5% | 1.86% (active) | -27.7% (active) | -33.3% (active) | 5.34% (active) | 0.495% (active)
41 | NC(=O)N1CCOCC1 | 97.4% | – | 112% | 106% | 112% | 108% | 116% | 93%
42 | Cc1cc(C(=O)c2ccccc2)cc(C)c1O | 95.6% | – | 97.4% | 84.5% | 102% | 99.6% | 101% | 93.8%
43 | c1ccc2[nH]c(Cc3nc4ccccc4[nH]3)nc2c1 | 89.3% | – | 105% | 89.8% | 108% | 97.6% | 101% | 84.9%
44 | O=C(OCC1CCCO1)c1ccc([N+](=O)[O-])cc1 (centres undefined) | 84.8% | – | 91.8% | 103% | 117% | 109% | 109% | 95.6%
45 | CC(=O)Nc1ccc(C(=O)c2ccc(S(=O)(=O)Nc3ccccc3)cc2)cc1 | 99.2% | – | 103% | 75.4% | -97.1% (active) | 108% | 101% | 85.3%
46 | C=C1CC2(OC1=O)C(=O)N(C)c1ccc(I)cc12 (centres undefined) | -82.6% (active) | – | -76.3% (active) | -92.6% (active) | -89.3% (active) | 2.99% (active) | -64.8% (active) | -66.8% (active)
47 | O=C(NC1CCCCC1)c1ccc(Cl)cc1 | 85.1% | – | 103% | 106% | 106% | 102% | 105% | 104%
48 | NC(CSSCC(N)C(=O)O)C(=O)O (centres undefined) | 54.7% | – | 21.7% | 18.6% | 9.17% (active) | 8.65% (active) | -15.1% (active) | 20.4%
49 | NC(=S)N/N=C/c1ccc(Cl)cc1 | 86.8% | – | 113% | 100% | 96.2% | 113% | 110% | 93.4%
